{"source": "PubChem BioAssay", "data": [{"experiment": "calcein-AM signal in unstimulated myeloma cells – cell-based, calcein-AM fluorescence, 48 h, PK04 Diversity Set, profiling panel (AID 1166);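 note: cells grown under basal conditions without added stimulus; test concentration not given here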", "conditions": "RPMI8226 myeloma viability, higher = more signal", "values": [{"smiles": "CC(C)[Si]1(C(C)C)O[C@@H](c2ccccc2)c2cc(-c3ccc(-c4ccc(Cl)c(Cl)c4)o3)nc(-c3ccccc3)c21", "z-score": -3.09}, {"smiles": "OCCCC1=CC(c2cccs2)N(Cc2cc3c(cc2Br)OCO3)CC1", "note": "(stereo not given)", "z-score": -1.52}, {"smiles": "CCOC(=O)C[C@H]1[C@H](OC(=O)c2ccc(C(=O)c3ccccc3)cc2)[C@@H](NC(=O)c2ccc3ccccc3c2)c2cc(OCCCO)ccc2N1C(=O)Cc1ccc(OC)cc1", "z-score": 0.39}, {"smiles": "C=C(CC1([C@@H](NP(=O)(c2ccccc2)c2ccccc2)[C@H]2C[C@@H]2CCCC)CC1)c1ccccc1", "z-score": -3.25}, {"smiles": "COc1cc(COC(C)=O)ccc1OC(C)=O", "z-score": -1.49}, {"smiles": "C=C(CCCC)/C(=C/C[C@@H](OC(=O)c1ccncc1)c1ccc(OCCO)cc1)c1cc(C(=O)OC)ccc1OC", "z-score": -0.385}, {"smiles": "C=C(CCCC)C(=O)CC[C@@H](OC(=O)c1ccccc1-c1ccccc1C(=O)O)c1ccc(OCCO)cc1", "z-score": -3.04}, {"smiles": "COCCOC(=O)N1C(=O)[C@@]2(c3cc(C#CCC(C(=O)OC)C(=O)OC)ccc31)[C@H](C(=O)Nc1nc3ccccc3s1)[C@H]1C(=O)O[C@H](c3ccccc3)[C@H](c3ccccc3)N1[C@@H]2c1ccccc1OCCO", "z-score": 0.199}, {"smiles": "NC(=O)N1C(=O)C2C(C1=O)C1C=C(c3ccc(CO)cc3)C2C(c2cccs2)N1Cc1cccc(OC(F)(F)F)c1", "note": "(stereo not given)", "z-score": -2.08}, {"smiles": "COCCOC(=O)N1C(=O)[C@@]2(c3cc(C#CCNC(N)=O)ccc31)[C@H](C(=O)N1CCN(c3ncccn3)CC1)[C@H]1C(=O)O[C@H](c3ccccc3)[C@H](c3ccccc3)N1[C@@H]2c1ccc(OCCO)cc1", "z-score": 0.287}, {"smiles": "CCCc1cc2c(n1Cc1cc(F)cc(F)c1)C(C)C1CN(C(=O)c3ccccc3)C(C)(C(=O)OC)C21", "note": "(stereo not given)", "z-score": -4.39}, {"smiles": "CCCC[C@@H]1C[C@H]1[C@@H](NC(=O)c1ccco1)c1ccc(-c2ccccc2)cc1", "z-score": -1.03}, {"smiles": "C=CC[C@@]12N=C(c3ccc(OCCCO)cc3)O[C@@H]1c1ccccc1N(C)C2=O", "z-score": -2.61}, {"smiles": "COC(=O)[C@@]1(Cc2ccccc2)N=C(c2ccc(OCCCO)cc2)O[C@H]1c1ccccc1", "z-score": -3.94}, {"smiles": "COc1cccc(-c2cccc(=O)o2)c1", "z-score": -1.87}, {"smiles": "C=C[C@H](CO[Si](CC)(CC)CC)N(Cc1ccc(OC(C)=O)c(OC)c1)S(=O)(=O)c1ccc(Br)cc1", "z-score": -4.32}, {"smiles": "NC(=O)NCC#Cc1ccc2c(c1)[C@]1(C(=O)N2)[C@H](c2ccc(O)cc2)N2[C@H](c3ccccc3)[C@H](c3ccccc3)OC(=O)[C@H]2[C@@H]1C(=O)O", "z-score": -1.12}, {"smiles": "COC(=O)C[C@H]1O[C@]2(C(=O)N(C)c3ccccc32)[C@@H](C)[C@@H]1[Si](C)(C)F", "z-score": -0.804}, {"smiles": "O=C1C2C=CC(C(O)c3cc(C(F)(F)F)cc(C(F)(F)F)c3)N(n3cnnc3)C2C(=O)N1Cc1ccccc1", "note": "(stereo not given)", "z-score": -1.41}, {"smiles": "Cc1nc2cc(Br)ccc2c(=O)o1", "z-score": 0.834}, {"smiles": "C=C(CCCC)/C(=C/C[C@@H](OC(C)=O)c1ccc(OCCO)cc1)c1cnc2ccccc2c1", "z-score": -0.0971}, {"smiles": "COc1cc2c(cc1O)C(C1CC1)N(Cc1sc3ccccc3c1Cl)CC2", "note": "(stereo not given)", "z-score": -4.44}, {"smiles": "COc1cc2c(cc1O)C(c1cccs1)N(C)CC2", "note": "(stereo not given)", "z-score": 0.586}, {"smiles": "CN1C=C(C(=O)OCCS(C)(=O)=O)C(C(=O)OCCS(C)(=O)=O)=CC(c2ccc(CO)cc2)=CC1C1CC1", "note": "(stereo not given)", "z-score": -0.75}, {"smiles": "Cc1ccc(N2C(=O)c3ccccc3[C@@H](C(=O)NC3CC3)[C@@H]2c2ccc(CO)cc2)nc1", "z-score": -2.27}, {"smiles": "O=C1C[C@@](C(=O)NCC(F)(F)F)(c2ccc([N+](=O)[O-])cc2)[C@@H](c2ccc(CO)cc2I)N1C1CCCCC1", "z-score": -1.65}, {"smiles": "Cc1ccc(S[C@]2(C(=O)NCCCN(C)C)CC(=O)N(Cc3cc(C(F)(F)F)cc(C(F)(F)F)c3)[C@@H]2c2ccc(CO)cc2)cc1", "z-score": 0.51}, {"smiles": "C=C(COC)/C(=C/C[C@@H](OC(=O)c1ccncc1)c1ccc(CO)o1)c1cc(C(=O)OC)ccc1OC", "z-score": -0.27}, {"smiles": "C=C[C@H](OC)[C@@H](OC(=O)Nc1ccc(OC)cc1)c1ccc(O)c(F)c1", "z-score": -2.88}, {"smiles": "COCCOC(=O)N1C(=O)[C@@]2(c3cc(C#CC4(O)CCCCCC4)ccc31)[C@H](c1ccccc1OCCO)N1[C@H](c3ccccc3)[C@H](c3ccccc3)OC(=O)[C@H]1[C@@H]2C(=O)N1CCN(c2ncccn2)CC1", "z-score": -1.14}, {"smiles": "C=CC(=C)[C@H]1Oc2ccccc2S(=O)(=O)N2CCC[C@@H]12", "z-score": -1.64}, {"smiles": "[N-]=[N+]=Nc1ccccc1[C@@H]1OC(c2ccc(OCCCO)cc2)=N[C@]1(Cc1ccccc1)C(=O)N1CCOCC1", "z-score": -4.17}, {"smiles": "COCCOC(=O)N1C(=O)[C@@]2(c3cc(C#CCCO)ccc31)[C@H](C(N)=O)[C@H]1C(=O)O[C@H](c3ccccc3)[C@H](c3ccccc3)N1[C@@H]2c1ccc(O)cc1", "z-score": -1.2}, {"smiles": "C=C(C(=O)CC[C@@H](OC(=O)c1cccnc1)c1ccccc1OCCO)C(C)C", "z-score": -1.08}, {"smiles": "C=CCNC(=O)[C@H]1[C@@H]2C(=O)O[C@@H](c3ccccc3)[C@@H](c3ccccc3)N2[C@@H](c2ccccc2OCCO)[C@]12C(=O)Nc1ccc(C#CCC(C(=O)OC)C(=O)OC)cc12", "z-score": -4.63}]}]}
